Data reported in publication PMC8384837, “Expanding the binding specificity for RNA recognition by a PUF domain”.

Columns and labels:
Experiment in all cases: yeast three-hybrid, YBZ-1, SC-Leu-His + 0.5 mM 3-AT, 4 days
Conditions in all cases: tags: N-Gal4 AD-HA kept; label: inside an RPR1-promoter hybrid RNA with tandem MS2 sites; ssRNA
PUM1 PUF domain R4-TPC = PUM1 PUF domain R4-TPC (Homo sapiens, UniProt Q14671 828-1176, N971T;H972P;Q975C)
Method in brief: (§1)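 A centromeric plasmid in strain YBZ-1 co-expressed Pumilio-1 PUF domain libraries, randomized at the three base-contacting residues of each repeat, with matching RNA elements; the strain carries a LexA–MS2 coat fusion and a HIS3 reporter. After four days on SC-Leu (input) or SC-Leu-His + 0.5 mM 3-AT (selection), the repeat regions were PCR-amplified and Illumina-sequenced. The interaction score is the log change in variant frequency from input to selection, using log2 and a pseudocount of 1 where absent.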

PUM1 PUF domain R5-RDR = PUM1 PUF domain R5-RDR (Homo sapiens, UniProt Q14671 828-1176, C1007R;R1008D;Q1011R)
Method in brief: as §1

PUM1 PUF domain R5-QCH = PUM1 PUF domain R5-QCH (Homo sapiens, UniProt Q14671 828-1176, C1007Q;R1008C;Q1011H)
Method in brief: as §1

PUM1 PUF domain R3-LWG = PUM1 PUF domain R3-LWG (Homo sapiens, UniProt Q14671 828-1176, C935L;R936W;Q939G)
Method in brief: as §1

PUM1 PUF domain R3-GYW = PUM1 PUF domain R3-GYW (Homo sapiens, UniProt Q14671 828-1176, C935G;R936Y;Q939W)
Method in brief: as §1

PUM1 PUF domain R8-PKR = PUM1 PUF domain R8-PKR (Homo sapiens, UniProt Q14671 828-1176, N1122P;Y1123K;Q1126R)
Method in brief: as §1

PUM1 PUF domain R8-GWR = PUM1 PUF domain R8-GWR (Homo sapiens, UniProt Q14671 828-1176, N1122G;Y1123W;Q1126R)
Method in brief: as §1

PUM1 PUF domain R5-LNR = PUM1 PUF domain R5-LNR (Homo sapiens, UniProt Q14671 828-1176, C1007L;R1008N;Q1011R)
Method in brief: as §1

PUM1 PUF domain R5-IHE = PUM1 PUF domain R5-IHE (Homo sapiens, UniProt Q14671 828-1176, C1007I;R1008H;Q1011E)
Method in brief: as §1

PUM1 PUF domain R7-QNE = PUM1 PUF domain R7-QNE (Homo sapiens, UniProt Q14671 828-1176, S1079Q)
Method in brief: as §1

PUM1 PUF domain R3-TRG = PUM1 PUF domain R3-TRG (Homo sapiens, UniProt Q14671 828-1176, C935T;Q939G)
Method in brief: as §1

PUM1 PUF domain R6-VYQ = target: T1, PUM1 PUF domain R6-VYQ (Homo sapiens, UniProt Q14671 828-1176, N1043V)
T1 sequence: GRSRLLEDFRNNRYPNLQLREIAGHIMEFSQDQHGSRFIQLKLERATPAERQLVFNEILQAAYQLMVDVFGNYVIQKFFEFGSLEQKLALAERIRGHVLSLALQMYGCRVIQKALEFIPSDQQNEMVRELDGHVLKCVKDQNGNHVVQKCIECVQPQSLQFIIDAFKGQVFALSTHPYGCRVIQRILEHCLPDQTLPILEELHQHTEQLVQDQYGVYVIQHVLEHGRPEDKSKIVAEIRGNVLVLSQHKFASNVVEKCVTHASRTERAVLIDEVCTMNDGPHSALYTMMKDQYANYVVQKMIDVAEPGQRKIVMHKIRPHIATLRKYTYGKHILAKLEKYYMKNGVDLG
Method in brief: as §1

PUM1 PUF domain R5-RFM = PUM1 PUF domain R5-RFM (Homo sapiens, UniProt Q14671 828-1176, C1007R;R1008F;Q1011M)
Method in brief: as §1

PUM1 PUF domain R2-RRG = PUM1 PUF domain R2-RRG (Homo sapiens, UniProt Q14671 828-1176, N899R;Y900R;Q903G)
Method in brief: as §1

PUM1 PUF domain R1-ERV = PUM1 PUF domain R1-ERV (Homo sapiens, UniProt Q14671 828-1176, S863E;Q867V)
Method in brief: as §1

PUM1 PUF domain R5-KRW = PUM1 PUF domain R5-KRW (Homo sapiens, UniProt Q14671 828-1176, C1007K;Q1011W)
Method in brief: as §1

PUM1 PUF domain R5-KCV = PUM1 PUF domain R5-KCV (Homo sapiens, UniProt Q14671 828-1176, C1007K;R1008C;Q1011V)
Method in brief: as §1

PUM1 PUF domain R7-LWG = PUM1 PUF domain R7-LWG (Homo sapiens, UniProt Q14671 828-1176, S1079L;N1080W;E1083G)
Method in brief: as §1

PUM1 PUF domain R7-KWR = PUM1 PUF domain R7-KWR (Homo sapiens, UniProt Q14671 828-1176, S1079K;N1080W;E1083R)
Method in brief: as §1

PUM1 PUF domain R5-QAK = PUM1 PUF domain R5-QAK (Homo sapiens, UniProt Q14671 828-1176, C1007Q;R1008A;Q1011K)
Method in brief: as §1

Sequence: GGCUAGAACUAGUGGAUCCCCCGGCGCCCGGCGGCUCGAGCCCGGGUAAGUGUAUAUAGUCUGCAUGCCGCCGGGCGCCAUGCCUGCAGGUCGACUCUAGAAAACAUG
- binding signal (PUM1 PUF domain R4-TPC): 5.59 log2 enrichment (interaction score)

Sequence: GGCUAGAACUAGUGGAUCCCCCGGCGCCCGGCGGCUCGAGCCCGGGUAAGUGUGAAUAGUCUGCAUGCCGCCGGGCGCCAUGCCUGCAGGUCGACUCUAGAAAACAUG
- binding signal (PUM1 PUF domain R5-RDR): 2.62 log2 enrichment (interaction score)
- binding signal (PUM1 PUF domain R5-QCH): 3.31 log2 enrichment (interaction score)

Sequence: GGCUAGAACUAGUGGAUCCCCCGGCGCCCGGCGGCUCGAGCCCGGGUAAGUGUAAUUAGUCUGCAUGCCGCCGGGCGCCAUGCCUGCAGGUCGACUCUAGAAAACAUG
- binding signal (PUM1 PUF domain R3-LWG): 3.8 log2 enrichment (interaction score)
- binding signal (PUM1 PUF domain R3-GYW): 2.62 log2 enrichment (interaction score)

Sequence: GGCUAGAACUAGUGGAUCCCCCGGCGCCCGGCGGCUCGAGCCCGGGUAAGUGUAAGUAGUCUGCAUGCCGCCGGGCGCCAUGCCUGCAGGUCGACUCUAGAAAACAUG
- binding signal (PUM1 PUF domain R3-LWG): 6.06 log2 enrichment (interaction score)

Sequence: GGCUAGAACUAGUGGAUCCCCCGGCGCCCGGCGGCUCGAGCCCGGGUAAGCGUAAAUAGUCUGCAUGCCGCCGGGCGCCAUGCCUGCAGGUCGACUCUAGAAAACAUG
- binding signal (PUM1 PUF domain R8-PKR): 3.72 log2 enrichment (interaction score)
- binding signal (PUM1 PUF domain R8-GWR): 5.66 log2 enrichment (interaction score)

Sequence: GGCUAGAACUAGUGGAUCCCCCGGCGCCCGGCGGCUCGAGCCCGGGUAAGUGUAAAUAGUCUGCAUGCCGCCGGGCGCCAUGCCUGCAGGUCGACUCUAGAAAACAUG
- binding signal (PUM1 PUF domain R8-PKR): 2.74 log2 enrichment (interaction score)
- binding signal (PUM1 PUF domain R8-GWR): 5.13 log2 enrichment (interaction score)
- binding signal (PUM1 PUF domain R5-LNR): 1.95 log2 enrichment (interaction score)
- binding signal (PUM1 PUF domain R5-IHE): 3.04 log2 enrichment (interaction score)
- binding signal (PUM1 PUF domain R3-LWG): 2.39 log2 enrichment (interaction score)
- binding signal (PUM1 PUF domain R3-GYW): 5.68 log2 enrichment (interaction score)
- binding signal (PUM1 PUF domain R7-QNE): 4.09 log2 enrichment (interaction score)
- binding signal (PUM1 PUF domain R3-TRG): 3.15 log2 enrichment (interaction score)
- binding signal (PUM1 PUF domain R6-VYQ): 4.06 log2 enrichment (interaction score)
- binding signal (PUM1 PUF domain R4-TPC): 4.17 log2 enrichment (interaction score)
- binding signal (PUM1 PUF domain R5-RFM): 1.2 log2 enrichment (interaction score)

Sequence: GGCUAGAACUAGUGGAUCCCCCGGCGCCCGGCGGCUCGAGCCCGGGUAAGUGUAAAGAGUCUGCAUGCCGCCGGGCGCCAUGCCUGCAGGUCGACUCUAGAAAACAUG
- binding signal (PUM1 PUF domain R2-RRG): 2.19 log2 enrichment (interaction score)

Sequence: GGCUAGAACUAGUGGAUCCCCCGGCGCCCGGCGGCUCGAGCCCGGGUAAGUGUAAAUCGUCUGCAUGCCGCCGGGCGCCAUGCCUGCAGGUCGACUCUAGAAAACAUG
- binding signal (PUM1 PUF domain R1-ERV): 5.04 log2 enrichment (interaction score)

Sequence: GGCUAGAACUAGUGGAUCCCCCGGCGCCCGGCGGCUCGAGCCCGGGUAAGUGUCAAUAGUCUGCAUGCCGCCGGGCGCCAUGCCUGCAGGUCGACUCUAGAAAACAUG
- binding signal (PUM1 PUF domain R5-RDR): 3.41 log2 enrichment (interaction score)
- binding signal (PUM1 PUF domain R5-KRW): 2.58 log2 enrichment (interaction score)
- binding signal (PUM1 PUF domain R5-KCV): 2.63 log2 enrichment (interaction score)

Sequence: GGCUAGAACUAGUGGAUCCCCCGGCGCCCGGCGGCUCGAGCCCGGGUAAGUUUAAAUAGUCUGCAUGCCGCCGGGCGCCAUGCCUGCAGGUCGACUCUAGAAAACAUG
- binding signal (PUM1 PUF domain R7-LWG): 5.68 log2 enrichment (interaction score)

Sequence: GGCUAGAACUAGUGGAUCCCCCGGCGCCCGGCGGCUCGAGCCCGGGUAAGUCUAAAUAGUCUGCAUGCCGCCGGGCGCCAUGCCUGCAGGUCGACUCUAGAAAACAUG
- binding signal (PUM1 PUF domain R7-LWG): 2.65 log2 enrichment (interaction score)
- binding signal (PUM1 PUF domain R7-KWR): 5.09 log2 enrichment (interaction score)

Sequence: GGCUAGAACUAGUGGAUCCCCCGGCGCCCGGCGGCUCGAGCCCGGGUAAGUGUUAAUAGUCUGCAUGCCGCCGGGCGCCAUGCCUGCAGGUCGACUCUAGAAAACAUG
- binding signal (PUM1 PUF domain R5-QAK): 3.34 log2 enrichment (interaction score)
- binding signal (PUM1 PUF domain R5-LNR): 4.82 log2 enrichment (interaction score)
- binding signal (PUM1 PUF domain R5-RFM): 4.36 log2 enrichment (interaction score)
- binding signal (PUM1 PUF domain R5-KCV): 1.51 log2 enrichment (interaction score)

Sequence: GGCUAGAACUAGUGGAUCCCCCGGCGCCCGGCGGCUCGAGCCCGGGUAAGUAUAAAUAGUCUGCAUGCCGCCGGGCGCCAUGCCUGCAGGUCGACUCUAGAAAACAUG
- binding signal (PUM1 PUF domain R7-KWR): 2.7 log2 enrichment (interaction score)

Sequence: GGCUAGAACUAGUGGAUCCCCCGGCGCCCGGCGGCUCGAGCCCGGGUAAGUGUACAUAGUCUGCAUGCCGCCGGGCGCCAUGCCUGCAGGUCGACUCUAGAAAACAUG
- binding signal (PUM1 PUF domain R4-TPC): 5.9 log2 enrichment (interaction score)
